Source: PubChem (National Center for Advancing Translational Sciences (NCATS))
HP1b binding inh: HP1-beta chromodomain-methylated histone interaction inhibition | AID 540317 | Potency, µM (series often up to 114 µM), hits mostly inhibitors | 390,000 tested, 0.56% active | AlphaScreen HP1-beta / biotin-H3K9me3 peptide binding; note: nearly all actives have a fitted effect of over 70% in size
Target sequence (P83916 whole entry, looked up): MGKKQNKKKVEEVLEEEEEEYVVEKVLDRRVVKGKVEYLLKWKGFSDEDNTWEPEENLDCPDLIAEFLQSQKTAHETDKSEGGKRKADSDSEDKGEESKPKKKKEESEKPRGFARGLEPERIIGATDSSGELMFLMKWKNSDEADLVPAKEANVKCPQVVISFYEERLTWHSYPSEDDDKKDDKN
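AlphaScreen: HP1-beta (50 nM) preformed 30 min with biotin-H3(1-18)K9me3 peptide (50 nM) in PBS pH 7.4, 0.01% Tween-20. Compound added for 30 min at RT, then streptavidin donor/nickel chelate acceptor beads (10 ug/mL) for 30 min.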
JMJD2A Tudor inh: JMJD2A Tudor domain (human) inhibition; O75164; AlphaScreen JMJD2A-Tudor / H3K4me3 peptide binding; Potency, µM (series often up to 114 µM), most hits filed as inhibitors; 390,000 tested, 4.4% active; note: nearly all actives have a fitted effect of over 50% in size
G9a block: blocks human histone lysine methyltransferase G9a | Q96KQ7 | G9a H3K9 monomethylation, AlphaScreen, 2 h | Potency, µM (highest dose often 102 µM), usual class: inhibitors | 350,000 tested, 8.8% active | AID 504332; note: nearly all actives have a fitted effect of over 75% in size
Target sequence (Q96KQ7 913-1193 limits assumed): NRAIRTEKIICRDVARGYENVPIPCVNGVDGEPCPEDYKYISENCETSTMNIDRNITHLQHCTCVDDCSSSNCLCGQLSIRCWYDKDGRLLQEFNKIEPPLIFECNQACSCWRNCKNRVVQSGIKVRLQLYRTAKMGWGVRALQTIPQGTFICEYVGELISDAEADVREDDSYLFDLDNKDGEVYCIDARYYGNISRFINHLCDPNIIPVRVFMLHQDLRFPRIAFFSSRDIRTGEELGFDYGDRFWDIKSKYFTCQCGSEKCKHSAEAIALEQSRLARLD
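Enzyme 20 nM + cpd, 15 min RT; add b-H3K9 pep 500 nM / SAM 20 uM; 2 h RT; anti-H3K9me1 Ab 0.5 ug/mL + SA donor / anti-rabbit acceptor beads 20 ug/mL each, 10 min; AlphaScreen read.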
BAZ2B block: inhibitors of human BAZ2B bromodomain. Q9UIF8. AlphaScreen BAZ2B-H3K14Ac peptide displacement. Potency, µM (top dose mostly 114 µM), hits mostly inhibitors. 360,000 tested, 4.4% active. AID 504333; note: nearly all actives have a fitted effect of over 60% in size
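Protein-peptide AlphaScreen: BAZ2B 50 nM, b-H3K14Ac 50 nM, 1x PBS pH 7.4 + 0.01% Tween-20. Preincubation 30 min RT; cpd 30 min RT (top 110 uM); beads 20 min RT, light-protected.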
Sfp inh: blocks B. subtilis Sfp PPTase activity | Q9F4F7 | Biochemical Sfp PPTase activity, qHTS | Potency, µM, usual class: inhibitors | 310,000 tested, 3.5% active | AID 1490;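 note: the enzyme is Sfp with the accession as filed and its product quenches rhodamine fluorescence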
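Step 1, compound plus 15 nM Sfp-PPTase, 15 min, room temperature. Step 2, add rhodamine-CoA (5 uM) and BHQ-2-YbbR (12.5 uM). Step 3, read 525/598 nm fluorescence at 0 and 30 min.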
Hits are given with their value; ! = not active in a repeat; [ ] = dose if it differs, or a comment. A selection: hits, their analogues and other compounds. The true share with any hit is near 12%. Calls come from the whole dose curve; as a rule, active = well fitted curve in the direction sought with a large enough effect; inconclusive = small, poorly fitted or top-dose-only effect, or another doubt; inactive = no such curve, though single readings can be large; an effect the other way counts as inactive or inconclusive.

Results for CN(C(=O)CN1CCC(NC(=O)c2ccccc2Br)CC1)C1CCCCC1 ?
HP1b binding inh: inactive; JMJD2A Tudor inh: inactive; G9a block: inactive; BAZ2B block: inactive; Sfp inh: inactive

How did CN=c1scc(C)n1/N=C/c1ccc(O)cc1O do in these assays?
HP1b binding inh: inactive; JMJD2A Tudor inh: inconclusive; G9a block: inactive; BAZ2B block: 39.8µM; Sfp inh: inactive

Results for CN(C)CCN(C(=O)C1CCN(S(=O)(=O)c2cccs2)CC1)c1nc2ccc(F)cc2s1 ?
HP1b binding inh: inactive; JMJD2A Tudor inh: inconclusive; G9a block: 28.2µM; BAZ2B block: inconclusive

How did COC(=O)c1ccccc1OCCOCCOc1cccc2cccnc12 do in these assays?
HP1b binding inh: inconclusive; JMJD2A Tudor inh: inactive; G9a block: inactive; BAZ2B block: inactive; Sfp inh: inactive

What do the screens show for `O=C(/C=C/c1ccccc1)Oc1ccc(C(=S)N2CCOCC2)cc1`?
HP1b binding inh: inactive; JMJD2A Tudor inh: inactive[11.4 µM]; G9a block: inactive; BAZ2B block: inactive; Sfp inh: inactive

Results for N#CC1=C(N)NC(=S)C(C(N)=O)C1c1ccc([N+](=O)[O-])cc1 (centres undefined) ?
HP1b binding inh: inactive; JMJD2A Tudor inh: 89µM; BAZ2B block: inactive; Sfp inh: 1µM

How did CCN(c1ccccc1)S(=O)(=O)c1ccc(OC)c(NC(=O)CNCCc2ccccc2)c1 do in these assays?
HP1b binding inh: 50.1µM; JMJD2A Tudor inh: 0.891µM; G9a block: inconclusive; BAZ2B block: 31.6µM; Sfp inh: inactive

How did CCOC(=O)c1c(NC(=O)CC)sc2c1CCN(Cc1ccccc1)C2 do in these assays?
HP1b binding inh: inactive; JMJD2A Tudor inh: inactive; BAZ2B block: inactive; Sfp inh: inactive

How did Cc1ccc(S(=O)(=O)NN2Cc3ccccc3C2=N)cc1 do in these assays?
HP1b binding inh: inactive; JMJD2A Tudor inh: inactive; G9a block: 16µM; Sfp inh: inconclusive

What do the screens show for `Cc1ccc(-n2c(C)cc(C(=S)N3CCOCC3)c2C)cc1C`?
HP1b binding inh: inconclusive; JMJD2A Tudor inh: 45µM; BAZ2B block: 50µM; Sfp inh: inactive

Results for CC(=O)Nc1cc(C(=O)NCCN2CCN(Cc3ccccc3)CC2)ccc1Sc1ccc(C)cc1 ?
HP1b binding inh: inactive; JMJD2A Tudor inh: inactive; G9a block: inactive; BAZ2B block: inactive; Sfp inh: inactive

What do the screens show for `CN(C)S(=O)(=O)c1ccc(C(=O)NCCN2C(=O)S/C(=C\c3cccnc3)C2=O)cc1`?
HP1b binding inh: inactive; JMJD2A Tudor inh: inactive; G9a block: inactive; BAZ2B block: inactive; Sfp inh: 40µM

How did Cc1ccc(NC(=S)N(CCCN2CCCC2)Cc2cccn2Cc2ccc(Cl)cc2)cc1C do in these assays?
HP1b binding inh: inactive; JMJD2A Tudor inh: 50µM; G9a block: inactive; BAZ2B block: inactive; Sfp inh: inactive

How did COc1cccc(NC(=O)c2nnn(CC(=O)Nc3cc(C)cc(C)c3)c2N)c1 do in these assays?
HP1b binding inh: inactive; JMJD2A Tudor inh: 28µM; G9a block: inactive; BAZ2B block: inactive; Sfp inh: inactive

How did O=C(Nc1ccc(Cc2ccncc2)cc1)C1CC1 do in these assays?
HP1b binding inh: inactive; JMJD2A Tudor inh: inactive; G9a block: inactive; BAZ2B block: inactive; Sfp inh: inactive

How did COc1ccc(-c2nc3cnccn3c2Nc2ccc(C)cc2)cc1 do in these assays?
HP1b binding inh: inactive; JMJD2A Tudor inh: inactive; G9a block: inactive; BAZ2B block: inconclusive; Sfp inh: inactive

What do the screens show for `COc1cc(C(=O)NCC(=O)OCC(=O)Nc2nnc(-c3ccccc3)o2)cc(OC)c1OC`?
HP1b binding inh: inactive; JMJD2A Tudor inh: 22µM; G9a block: inactive; BAZ2B block: inconclusive

Results for COc1cc2ncnc(Nc3cccc(Cl)c3)c2cc1OC ?
G9a block: inactive; BAZ2B block: inactive; Sfp inh: 56µM!

How did CCCN(CC1CC1)C(=O)CSc1ncnc2sccc12 do in these assays?
HP1b binding inh: inactive; JMJD2A Tudor inh: inactive; G9a block: 40µM; BAZ2B block: inactive; Sfp inh: inactive

Results for O=C(Cn1cnc([N+](=O)[O-])c1)Nc1ccccc1C(F)(F)F ?
HP1b binding inh: inactive; JMJD2A Tudor inh: inconclusive; BAZ2B block: inactive; Sfp inh: inactive

What do the screens show for `COc1cc(OC)cc(C(=O)N2CCC(C(=O)c3ccc(F)cc3)CC2)c1`?
HP1b binding inh: inactive; JMJD2A Tudor inh: inactive; G9a block: inactive; BAZ2B block: inactive; Sfp inh: inactive

What do the screens show for `CN(C)CCn1c2c(c(SCC(=O)Nc3ccc4c(c3)OCCO4)nc1=O)CCC2`?
HP1b binding inh: inactive; JMJD2A Tudor inh: inactive; G9a block: inconclusive; BAZ2B block: inactive

What do the screens show for `O=C(NNc1ccccc1[N+](=O)[O-])Nc1ccccc1`?
HP1b binding inh: inactive; JMJD2A Tudor inh: inactive; G9a block: inconclusive; BAZ2B block: inconclusive; Sfp inh: inactive

Results for CCC(Cc1ccccc1)NC(=O)c1ccc2nc(N3CCC(C)CC3)sc2c1 (centres undefined) ?
HP1b binding inh: inactive; JMJD2A Tudor inh: inactive; G9a block: inactive; BAZ2B block: inactive

How did O=C(Oc1ccc2c3c(c(=O)oc2c1)CCCC3)c1ccco1 do in these assays?
HP1b binding inh: inactive; JMJD2A Tudor inh: inactive[11.4 µM]; G9a block: inconclusive; BAZ2B block: inactive; Sfp inh: inactive

How did COc1cc(C(=O)NCC(=O)OCC(=O)c2cccc3ccccc23)cc(OC)c1OC do in these assays?
HP1b binding inh: inactive; JMJD2A Tudor inh: inactive; G9a block: 71µM; BAZ2B block: inactive; Sfp inh: inactive

How did O=S(=O)(c1ccc2ccccc2c1)N1CCN(Cc2ccccn2)CC1 do in these assays?
HP1b binding inh: inactive; JMJD2A Tudor inh: 3.2µM; G9a block: inconclusive; BAZ2B block: 79µM; Sfp inh: 71µM

How did Cc1cccc(N(CC(=O)NC2CCCC2)C(=O)CS(=O)CC(=O)Nc2ccc3c(c2)OCO3)c1 (centres undefined) do in these assays?
HP1b binding inh: inactive; JMJD2A Tudor inh: inactive; G9a block: inconclusive; BAZ2B block: inactive; Sfp inh: inactive

How did Cc1sc(-c2ccccn2)nc1OC(=O)c1ccc(F)cc1F do in these assays?
HP1b binding inh: inactive; JMJD2A Tudor inh: inactive; G9a block: 10µM; BAZ2B block: 79µM; Sfp inh: 16µM

What do the screens show for `Cc1ccnc(NCc2cccc3ccccc23)c1`?
HP1b binding inh: inactive; JMJD2A Tudor inh: inactive; BAZ2B block: inactive; Sfp inh: inactive

What do the screens show for `Cn1cnc(C(=O)N2CCN(c3ccccc3)CC2)c1C(=O)N1CCN(c2ccccc2)CC1`?
HP1b binding inh: inactive; JMJD2A Tudor inh: 28µM; G9a block: inactive[2.33 µM]; BAZ2B block: 56µM
